# Source: PubChem BioAssay (several laboratories)
# Only some compounds are listed: those with a hit (about 2.2% of all), similar ones and a draw of the others.
# IEC-6 tox-1: kills IEC-6 intestinal cells in KLF5 counter-screen; inhibition, % at 5 µM; hit rate 0.78% among 290,000; IEC-6 cytotoxicity, luminescence viability;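 further: 0% = plate median of test compound wells and 100% = cytotoxic reference compound wells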
# APP 5UTR inh: APP translation inhibition; SH-SY5Y APP 5'UTR-luciferase reporter, luminescence; inhibition, % at 2 µM; hit rate 0.82% among 190,000;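 active means inhibition above a set limit, derived from the sample mean plus 3 SD, cut at about 45% in these data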
# Ba/F3 V617F tox: loss of viability in JAK2V617F-driven Ba/F3 cells | Ba/F3 EpoR-JAK2V617F viability, ATP luminescence | inhibition, % at 5.6 µM | hit rate 1.1% among 220,000;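 active means inhibition above the campaign mean plus 3 SD over all tested compounds, cut at about 24% in these data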;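 further: cytokine-independent growth of Ba/F3 cells driven by EpoR plus mutant JAK2; 0% = DMSO-treated cells and 100% = JAK inhibitor I control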
# KLF5 inhibitor: inhibitors of KLF5 expression; hit rate 0.23% among 290,000; AID 1700; DLD-1 KLF5 promoter-luciferase reporter, luminescence; inhibition, % at 5 µM;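 active means inhibition above a per-plate limit of that plate's mean compound inhibition plus 3 SD, cut at about 60% in these data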;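 further: 0% = DMSO wells and 100% = LY294002 at 200 µM; higher means less KLF5 promoter-driven luciferase light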
# BaF3 tox: reduces parental Ba/F3 cell viability, JAK2V617F counter-screen; CellTiter-Glo ATP luminescence; inhibition, % at 5.6 µM; hit rate 1.1% among 220,000;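 active means inhibition above a per-campaign cutoff, the mean inhibition of all tested compounds plus 3 SD, cut at about 27% in these data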;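 further: 0% = DMSO wells and 100% = JAK Inhibitor I control wells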
# aSyn UTR inh: 5' untranslated region of α-synuclein, MLPCN primary screen. alpha-synuclein 5'UTR reporter, inhibitor activity. inhibition, % (tested at 7.5 µM). hit rate 0.82% among 300,000; in the data active means inhibition above about 60%;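 further: H4 neuroglioblastoma cells stably carrying SNCA 5'UTR luciferase fusion; 0% = DMSO wells and 100% = positive control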
# BaF3 parental 2: reduces parental Ba/F3 viability, JAK2V617F counter-screen; shares compounds with Ba/F3 V617F tox; CellTiter-Glo luminescence; cells kept alive by added IL-3; inhibition, % at 5.6 µM; hit rate 31% among 580; AID 1520;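 active means cell growth inhibition above the hit limit set in the earlier mutant JAK2 cell screen, cut at about 27% in these data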;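 further: plate controls were DMSO-treated cells for no effect and JAK Inhibitor I control wells for full effect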
# JAK2V617F conf: confirmation: loss of viability in JAK2V617F-dependent Ba/F3 cells; shares compounds with Ba/F3 V617F tox; Ba/F3 EpoR-JAK2V617F viability, CellTiter-Glo luminescence; inhibition, % at 5.6 µM; hit rate 66% among 580; AID 1521;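 active means mean inhibition above the hit cutoff derived in the earlier primary screen, cut at about 25% in these data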;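 further: 0% = DMSO-treated cells and 100% = JAK inhibitor I control wells; higher means lower luminescence from reduced cell ATP and viability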
# KLF5 inh confirm: KLF5 inhibition, confirmation assay. shares compounds with KLF5 inhibitor. DLD-1 KLF5 promoter firefly luciferase reporter, luminescence. inhibition, % at 4 µM. hit rate 79% among 610. AID 1834;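 active means inhibition above a set limit taken from the earlier primary screen, cut at about 63% in these data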;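 further: 0% = DMSO wells and 100% = LY294002 at 200 µM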
# IEC-6 tox-2: rat IEC-6 cytotoxicity, KLF5 inhibitor counter-screen | shares compounds with KLF5 inhibitor | IEC-6 rat intestinal cells, viability luminescence | inhibition, % at 4 µM | hit rate 56% among 610; in the data active means inhibition above about 23%;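 further: cells exposed to compounds for 48 hours before viability read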
# IEC-6 cytotox cf: IEC-6 cytotoxicity, confirmation assay; shares compounds with IEC-6 tox-1; IEC-6 rat intestinal epithelial viability, luminescence; inhibition, % at 5 µM; hit rate 63% among 1,900; AID 1907;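 further: 0% = vehicle and 100% = reference cytotoxic drug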
# An asterisk follows results filed as active; ? = inconclusive; nt = no result given. Unless noted, no stated cut-off is given here; in the data, active means inhibition above about 22%; inactive means the rest.
SMILES,IEC-6 tox-1,APP 5UTR inh,Ba/F3 V617F tox,KLF5 inhibitor,BaF3 tox,aSyn UTR inh,others
CC(C)(C)NC(=S)/N=C(\N)N[N+](=O)[O-],-6,-9,1,-3,0,22,
CCC(C)C(NC(=O)CCCNC(=O)CCC(=O)OC1O[C@H]2OC3(C)CC[C@H]4[C@H](C)CCC(C1C)C24OO3)C(=O)O (some centres not stated),34*,nt,nt,83*,nt,-15,KLF5 inh confirm=84*;IEC-6 tox-2=41*;IEC-6 cytotox cf=26*
O=[N+]([O-])c1ccc(CN2CC=C(c3ccccc3)CC2)cc1,2,nt,nt,17,nt,-2,
C=C(C=O)CC1CC(O)[C@]2(C)OC3CC4OC5C[C@]6(C)O[C@]7(C)CCC8OC9C[C@]%10(C)OC%11C(C)=CC(=O)OC%11CC%10OC9C[C@@H](C)C8OC7CC6O[C@]5(C)CC5OC5C4OC3CC2O1 (some centres not stated),11,96*,97*,-10,97*,114*,
Cc1ncc([N+](=O)[O-])n1CCOC(N)=O,0,nt,0,-16,4,5,
COc1cccc(OC)c1C1=NCC(=O)Nc2c1oc1ccc(Br)cc21,34*,93*,75*,35,39*,?,IEC-6 cytotox cf=57*
CCN(CC)C(=O)c1ccc(NC(=O)c2cn(-c3ccccc3)nc2-c2ccc(OC)cc2)cc1,8,nt,nt,12,nt,-49,
COC12C(COC(N)=O)C3=C(C(=O)C(C)=C(N)C3=O)N1CC1C2N1C (configuration not stated),5,nt,29*,14,10,-3,BaF3 parental 2=50*;JAK2V617F conf=96*
CC1=CC2/C=C(\C)CCC(O)C(O)/C=C/C(=O)C23C(=O)NC(CC(C)C)C3C1C (configuration not stated),39*,45*,89*,-11,49*,56,IEC-6 cytotox cf=29*
Brc1ccc2c(c1)C(OC1CN3CCC1CC3)c1ccccc1CS2 (configuration not stated),19,-6,-2,0,6,-30,
CCN(CC)C(=O)c1ccc(NC(=O)COc2ccc(-c3nn(C)c(=O)c4ccccc34)cc2)cc1,8,nt,nt,21,nt,4,
c1ccc2c(CN3CCN(C4CCCCC4)CC3)c[nH]c2c1,1,6,-2,-2,4,2,
C/C=C(\C)C(=O)N[C@@H](c1ccccc1)[C@@H](O)C(=O)O[C@H]1C[C@@]2(O)[C@@H](OC(=O)c3ccccc3)C3[C@](C)(C(=O)[C@H](O)C(=C1C)C2(C)C)[C@@H](O)C[C@H]1OC[C@@]31OC(C)=O (some centres not stated),89*,nt,nt,50,nt,98*,IEC-6 cytotox cf=70*
CCCC[N+]12CCC(CC1)C(=C(c1ccccc1)c1ccccc1)C2,-2,8,2,-33,11,21,
CN(C)c1ccc(/C=C/c2cc[n+](C)c3ccccc23)cc1,28*,-5,101*,32,82*,nt,IEC-6 cytotox cf=21
O=c1c2ccccc2nc(C[n+]2ccccc2)n1-c1cccc(C(F)(F)F)c1,10,14,4,3,4,8,
Cc1ccc(S(=O)(=O)N2CCN(C(=O)COC(=O)Cc3ccccc3)CC2)c(C)c1,nt,nt,nt,nt,nt,-3,
CCN1/C(=C\C=C\C2=[N+](CC)c3ccccc3C2(C)C)C(C)(C)c2ccccc21,64*,93*,99*,84*,93*,104*,KLF5 inh confirm=104*;IEC-6 tox-2=64*;IEC-6 cytotox cf=70*
N#Cc1ccc(Cn2cc(C=O)c3ccccc32)cc1,3,nt,nt,-13,nt,50,
Cc1nn(Cc2ccccc2Cl)c(C)c1C(=O)OCC(=O)NC1CCCC(C)C1C (configuration not stated),0,-9,76*,-16,11,32,BaF3 parental 2=-3;JAK2V617F conf=0
CCn1nc(/C=C/c2ccccc2)nc2c(=O)n(C)c(=O)nc1-2,102*,-41,44*,-49,24,1,BaF3 parental 2=103*;JAK2V617F conf=99*;IEC-6 cytotox cf=104*
COC(=O)C1=C(c2cc3ccccc3o2)C[C@@H]2CC[C@H]1N2C(=O)N1CCCCC1,nt,nt,nt,nt,nt,66*,
O=Cc1cn(Cc2ccccc2F)c2ccccc12,-2,17,-2,-38,3,52,
CCCCCCC[n+]1ccc(-c2cc[n+](CCCCCCC)cc2)cc1,11,16,95*,77*,93*,92*,KLF5 inh confirm=63*;IEC-6 tox-2=-7
O=C(c1ccccc1F)c1cn(CC(=O)N2CCCCC2)c2ccccc12,3,6,49*,2,3,2,BaF3 parental 2=-5;JAK2V617F conf=-16
SMILES,IEC-6 tox-1,APP 5UTR inh,Ba/F3 V617F tox,KLF5 inhibitor,BaF3 tox,aSyn UTR inh,others
CC12CC[C@H]3[C@@H](CCC4(O)C[C@H](O)CCC34/C=N/NC(=O)c3ccc(O)cc3)C1(O)CCC2C1=CC(=O)OC1 (some centres not stated),1,nt,-1,-18,-5,15,
O=C(Nc1ccc2ccccc2c1)N1C[C@H]2C[C@@H](C1)c1cccc(=O)n1C2,6,nt,-2,-30,1,-9,
C1=C(c2c[nH]c3ccccc23)CCN(Cc2ccccc2)C1,7,-18,97*,7,76*,35,
NC(=S)c1cn(C2OC(CO)C(O)C2O)c2ncnc(N)c12 (configuration not stated),100*,nt,99*,110*,104*,105*,
Cc1nc2c(-c3ccccc3)c(C)nn2c(C)c1CCC(=O)N1CCC2(CC1)OCCO2,1,-13,1,-6,1,28,
O=C(Nc1nccs1)C(Cl)(Cl)Cl,-2,5,2,-1,5,0,
Cc1nc2ccccc2c(=O)n1-c1ccc(-c2ccccc2)cc1,4,nt,nt,-34,nt,-18,
CC[C@@]1(O)C(=O)OCc2c1cc1n(c2=O)Cc2cc3ccccc3nc2-1,97*,nt,98*,62*,93*,116*,KLF5 inh confirm=94*;IEC-6 tox-2=75*;IEC-6 cytotox cf=72*
COc1cc(C(=O)N/N=C/C23CC[C@@H](O)CC2(O)CC[C@@H]2[C@@H]3CCC3(C)C(C4=CC(=O)OC4)CCC23O)ccc1O (some centres not stated),4,nt,-7,4,-3,35,
CN(C)CCNC(=O)c1cccn(Cc2cc(C(F)(F)F)cc(C(F)(F)F)c2)c1=O,-2,5,1,-38,1,2,
CCOc1cccc(CNCCc2c(C)[nH]c3ccc(OC(F)(F)F)cc23)c1O,12,nt,nt,-4,nt,113*,
CC(C)[C@H]1C(=O)O[C@H](C(C)C)C(=O)N(C)[C@@H](C(C)C)C(=O)O[C@H](C(C)C)C(=O)N(C)[C@@H](C(C)C)C(=O)O[C@H](C(C)C)C(=O)N1C,89*,5,98*,70*,77*,86*,KLF5 inh confirm=-3;IEC-6 tox-2=10;IEC-6 cytotox cf=54*
